Laboratory results from PubChem BioAssay.
Some of the results follow. Active and inactive are the calls of the source.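 Rule for the calls, unless noted: active = reconfirmed compounds whose average cytotoxicity reaches 50% or more; inactive = the rest.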

Key:
[1] = cytotoxicity in PPC-1 cells, confirmation, cytotoxicity control for TRAIL apoptosis potentiator project, cell-based, ATP content luminescence (AID 1447); conditions: PPC-1 viability, ATPlite luminescence, overnight; at 5 µM; stronger effect = higher value;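 note: 0% = DMSO-treated cells and 100% = wells holding medium but no cells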
[2] = PMA/ionomycin-induced NF-kB reporter inhibitors, Jurkat retest, confirmation, T-cell NF-kB inhibitor project, cell-based, luminescence, single concentration (AID 435020;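 active = inhibition reaching about 45% at 4 µM in either replicate, limit read from the data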;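 note: plate controls were PMA/ionomycin stimulated DMSO wells for no effect and unstimulated DMSO wells for full effect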); conditions: Jurkat NF-kB luciferase, 16 h, at 4 µM, stronger effect = higher value
[3] = HIF-2a reporter inhibitor retest, confirmation, luminescence, 786-0 RCC cells (AID 651580;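 active = mean inhibition across four replicates of at least 40 percent at the single tested concentration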); conditions: HIF-2a luciferase reporter luminescence, overnight, at 18.8 µM, stronger effect = higher value
[4] = HIF-1a luciferase reporter signal reduction – MiaPaCa-2 cells, single concentration, counter-screen for HIF-2a inhibitor project, confirmation (AID 651589;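 active = mean inhibition of the reporter signal across four replicates at the single tested dose of 50% or more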); conditions: MiaPaCa-2 HIF-1a luciferase reporter, desferoxamine, overnight; at 18.8 µM; stronger effect = higher value
[5] = target: Sentrin-specific protease 8 (Homo sapiens) (UniProt Q96LD8); assay: SENP8 protease inhibitors, retest, confirmation, biochemical, luminescence, single concentration (AID 488912;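 active = mean inhibition across replicates above about 50%, limit read from the data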); conditions: Recombinant SENP8, Z-RLRGG-aminoluciferin luminescence, 60 min; at 12.5 µM; stronger effect = higher value
[6] = target: Sentrin-specific protease 6 (Homo sapiens) (UniProt Q9GZR1); assay: SENP6 protease inhibitors, confirmation, biochemical, luminescence, single concentration (AID 488915;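 active = mean inhibition above about 50% in the one-dose retest, limit read from the data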); conditions: recombinant SENP6, Z-RLRGG-aminoluciferin luminescence; at 12.5 µM; stronger effect = higher value
[7] = target: Sentrin-specific protease 7 (Homo sapiens) (UniProt Q9BQF6); assay: SENP7 protease inhibitors, retest, confirmation, biochemical, luminescence, single concentration (AID 488917;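 active = mean inhibition above about 50% in the one-dose retest, limit read from the data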); conditions: recombinant SENP7, Z-RLRGG-aminoluciferin luminescence, 40 min; at 12.5 µM; stronger effect = higher value
Caspase-3 (Homo sapiens) = Caspase-3 (Homo sapiens) (UniProt P42574); assay: caspase-3 protease inhibitors, confirmation, selectivity assay for SENP inhibitor project, biochemical, single concentration (AID 488918;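 active = mean inhibition above about 50%, limit read from the data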;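 note: plate controls were enzyme with DMSO for no effect and wells without caspase-3 for full effect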); conditions: purified caspase-3, Z-DEVD-aminoluciferin luminescence, 60 min; at 12.5 µM; stronger effect = higher value
[8] = luciferase luminescence interference by compounds, confirmation, artefact control for SENP inhibitor project, biochemical, single concentration, SENP8 reaction pre-completed (AID 488919;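 active = mean inhibition above about 50% when retested at one dose, limit read from the data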;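 note: plate controls were DMSO wells with completed reaction for no effect and substrate without enzyme for full effect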); conditions: Pre-incubated SENP8/Z-RLRGG-aminoluciferin, at 12.5 µM, stronger effect = higher value
[9] = Peg3 promoter reporter inhibitors, retest, confirmation, cell-based, HeLa, luciferase reporter, single concentration (AID 602417;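 active = at 20 µM dose, 40% or more inhibition averaged across four replicates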); conditions: HeLa PEG-Prom luciferase reporter, luminescence, overnight; at 20 µM; stronger effect = higher value
PEG-3 [10] = target: PEG-3 (UniProt Q6IN02); assay: Peg3 promoter luciferase inhibitors, potency, dose response, cell-based, HeLa, CREF/GAPDH counter-screen panel (AID 624167); conditions: CREF/GAPDH counter-screens; HeLa PEG-Prom luciferase reporter, overnight, run 1, dose range 1, at 100 µM (top of the series) unless noted
PEG-3 [11] = target: PEG-3 (UniProt Q6IN02); assay: as above; conditions: CREF/GAPDH counter-screens; HeLa PEG-Prom luciferase reporter, overnight, run 2, dose range 1, at 100 µM (top of the series) unless noted
Rat fibroblasts (CREF) [12] = assay: as above; conditions: CREF/GAPDH counter-screens; run 1, dose range 1, at 100 µM (top of the series)
Rat fibroblasts (CREF) [13] = assay: as above; conditions: CREF/GAPDH counter-screens; run 2, dose range 1, at 100 µM (top of the series)
[14] = target: Tumor necrosis factor receptor superfamily member 10B (Homo sapiens) (UniProt O14763); assay: caspase-8 TRAIL sensitization, hit retest, confirmation, cell-based, NB7+caspase-8, with/without TRAIL, luminescence panel (AID 651596; in the data active = activity above about 50%); conditions: NB7 neuroblastoma + caspase-8, TRAIL sensitization, luminescence viability, with TRAIL, mean of runs, at 10 µM, stronger effect = higher value
[15] = as above; conditions: NB7 neuroblastoma + caspase-8, without TRAIL, luminescence viability, without TRAIL, mean of runs, at 10 µM
[16] = inhibition of Brca1/Bard1 split-luciferase complementation, confirmation, counter-screen for Mdm2/MdmX interaction inhibitor project, luminescence, single concentration (AID 504668; call rule not given here); conditions: Brca1/Bard1 bimolecular luciferase complementation counterscreen, at 8 µM, stronger effect = higher value
[17] = target: Protein Mdm4 (Homo sapiens) + E3 ubiquitin-protein ligase Mdm2 (Homo sapiens) (UniProt O15151+Q00987); assay: retested Mdm2-MdmX interaction blockers, confirmation, cell-based, luminescence, single concentration, set 2 (AID 504601;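 active = mean inhibition of the luminescence signal across two replicates at or above 26 percent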); conditions: SaOS-2 split-luciferase Mdm2/MdmX complementation, at 8 µM, stronger effect = higher value
[18] = inhibitors of PAF-induced NF-kB signaling, retest, confirmation, cell-based, GFP fluorescence, single concentration (AID 602472; in the data active = inhibition above about 40%;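 note: stimulus PAF is a Pseudomonas aeruginosa filtrate and not platelet activating factor; plate controls were DMSO wells with stimulus for no effect and unstimulated DMSO wells for full effect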); conditions: KKLEB CF airway cells, overnight, at 5 µM, stronger effect = higher value

Sequence of Caspase-3 (Homo sapiens) (P42574 28-227 limits assumed): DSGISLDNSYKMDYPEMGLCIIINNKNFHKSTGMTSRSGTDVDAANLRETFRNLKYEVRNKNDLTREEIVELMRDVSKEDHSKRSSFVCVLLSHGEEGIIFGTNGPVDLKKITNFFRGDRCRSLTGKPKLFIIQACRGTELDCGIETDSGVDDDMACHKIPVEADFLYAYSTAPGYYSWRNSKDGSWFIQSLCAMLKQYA
Sequence of Tumor necrosis factor receptor superfamily member 10B (Homo sapiens) (O14763 whole entry, looked up): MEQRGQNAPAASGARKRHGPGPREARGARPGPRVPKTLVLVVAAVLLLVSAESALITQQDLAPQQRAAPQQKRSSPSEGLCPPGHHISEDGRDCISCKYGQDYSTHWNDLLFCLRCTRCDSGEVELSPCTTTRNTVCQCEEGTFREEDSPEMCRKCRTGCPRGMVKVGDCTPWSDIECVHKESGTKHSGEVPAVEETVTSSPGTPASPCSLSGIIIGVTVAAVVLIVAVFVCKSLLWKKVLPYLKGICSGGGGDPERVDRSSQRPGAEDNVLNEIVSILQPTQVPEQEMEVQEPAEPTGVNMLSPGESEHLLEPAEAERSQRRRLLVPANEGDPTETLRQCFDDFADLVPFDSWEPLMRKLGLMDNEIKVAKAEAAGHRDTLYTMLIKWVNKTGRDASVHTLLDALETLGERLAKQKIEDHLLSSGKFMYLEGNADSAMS
Sequence of PEG-3 (Q6IN02 whole entry, looked up): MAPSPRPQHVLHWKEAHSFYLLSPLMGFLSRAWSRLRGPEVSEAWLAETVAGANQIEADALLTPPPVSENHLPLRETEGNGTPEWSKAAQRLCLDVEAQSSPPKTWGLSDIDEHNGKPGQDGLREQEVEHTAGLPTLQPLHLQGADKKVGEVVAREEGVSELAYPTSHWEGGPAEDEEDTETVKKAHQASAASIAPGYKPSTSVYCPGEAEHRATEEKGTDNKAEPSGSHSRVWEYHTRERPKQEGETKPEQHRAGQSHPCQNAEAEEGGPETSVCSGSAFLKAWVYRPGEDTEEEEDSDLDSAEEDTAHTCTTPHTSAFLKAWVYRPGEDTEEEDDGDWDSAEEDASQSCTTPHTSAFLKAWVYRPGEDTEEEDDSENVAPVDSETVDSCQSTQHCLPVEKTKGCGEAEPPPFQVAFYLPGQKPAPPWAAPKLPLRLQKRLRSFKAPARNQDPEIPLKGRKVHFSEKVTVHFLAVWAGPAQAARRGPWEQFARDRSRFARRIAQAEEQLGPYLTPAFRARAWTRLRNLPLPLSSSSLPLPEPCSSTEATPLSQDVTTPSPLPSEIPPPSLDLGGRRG
Sequence of Sentrin-specific protease 7 (Homo sapiens) (Q9BQF6 706-1050 limits assumed): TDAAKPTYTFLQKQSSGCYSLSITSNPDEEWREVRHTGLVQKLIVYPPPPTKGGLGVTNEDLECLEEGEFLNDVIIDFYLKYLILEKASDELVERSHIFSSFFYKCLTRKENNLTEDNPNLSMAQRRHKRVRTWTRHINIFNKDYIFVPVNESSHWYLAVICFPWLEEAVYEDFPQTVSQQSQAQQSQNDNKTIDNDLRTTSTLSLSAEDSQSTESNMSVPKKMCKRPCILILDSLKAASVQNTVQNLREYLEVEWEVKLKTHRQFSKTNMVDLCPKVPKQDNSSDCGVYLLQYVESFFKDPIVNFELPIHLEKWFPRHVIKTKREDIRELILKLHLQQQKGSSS
Sequence of Sentrin-specific protease 8 (Homo sapiens) (Q96LD8 whole entry, looked up): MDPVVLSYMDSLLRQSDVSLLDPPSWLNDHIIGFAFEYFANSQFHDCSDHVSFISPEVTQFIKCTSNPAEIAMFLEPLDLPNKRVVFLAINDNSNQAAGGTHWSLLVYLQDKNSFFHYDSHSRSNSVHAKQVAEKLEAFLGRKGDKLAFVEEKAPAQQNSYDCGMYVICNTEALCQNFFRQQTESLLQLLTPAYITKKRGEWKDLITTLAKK
Sequence of Sentrin-specific protease 6 (Homo sapiens) (Q9GZR1 628-1112 limits assumed): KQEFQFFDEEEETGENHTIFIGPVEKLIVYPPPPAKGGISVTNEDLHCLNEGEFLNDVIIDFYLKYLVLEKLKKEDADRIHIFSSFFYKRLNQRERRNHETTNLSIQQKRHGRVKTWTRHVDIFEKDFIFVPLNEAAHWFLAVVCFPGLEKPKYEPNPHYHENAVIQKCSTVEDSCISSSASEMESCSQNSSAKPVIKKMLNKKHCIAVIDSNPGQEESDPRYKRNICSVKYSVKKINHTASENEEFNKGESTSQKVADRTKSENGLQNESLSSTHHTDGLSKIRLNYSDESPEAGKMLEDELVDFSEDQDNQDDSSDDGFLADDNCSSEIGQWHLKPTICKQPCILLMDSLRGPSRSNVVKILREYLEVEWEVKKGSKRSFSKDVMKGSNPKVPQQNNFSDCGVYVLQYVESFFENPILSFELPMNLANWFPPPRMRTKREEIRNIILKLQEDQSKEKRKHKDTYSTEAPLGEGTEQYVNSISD
Sequence of Protein Mdm4 (Homo sapiens) + E3 ubiquitin-protein ligase Mdm2 (Homo sapiens) (O15151 whole entry, looked up): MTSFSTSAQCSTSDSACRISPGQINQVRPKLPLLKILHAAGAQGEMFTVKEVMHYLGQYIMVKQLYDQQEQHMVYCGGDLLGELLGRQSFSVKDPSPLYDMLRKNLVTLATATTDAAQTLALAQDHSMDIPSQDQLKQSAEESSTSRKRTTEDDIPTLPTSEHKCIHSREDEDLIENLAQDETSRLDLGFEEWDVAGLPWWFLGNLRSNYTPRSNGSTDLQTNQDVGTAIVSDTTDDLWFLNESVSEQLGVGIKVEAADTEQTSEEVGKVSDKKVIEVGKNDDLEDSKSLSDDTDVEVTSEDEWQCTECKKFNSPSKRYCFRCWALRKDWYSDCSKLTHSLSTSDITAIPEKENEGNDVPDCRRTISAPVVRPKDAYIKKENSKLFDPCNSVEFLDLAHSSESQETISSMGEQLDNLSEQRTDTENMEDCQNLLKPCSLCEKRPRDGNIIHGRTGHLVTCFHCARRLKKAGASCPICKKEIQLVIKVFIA
Sequence of Protein Mdm4 (Homo sapiens) + E3 ubiquitin-protein ligase Mdm2 (Homo sapiens) (Q00987 whole entry, looked up): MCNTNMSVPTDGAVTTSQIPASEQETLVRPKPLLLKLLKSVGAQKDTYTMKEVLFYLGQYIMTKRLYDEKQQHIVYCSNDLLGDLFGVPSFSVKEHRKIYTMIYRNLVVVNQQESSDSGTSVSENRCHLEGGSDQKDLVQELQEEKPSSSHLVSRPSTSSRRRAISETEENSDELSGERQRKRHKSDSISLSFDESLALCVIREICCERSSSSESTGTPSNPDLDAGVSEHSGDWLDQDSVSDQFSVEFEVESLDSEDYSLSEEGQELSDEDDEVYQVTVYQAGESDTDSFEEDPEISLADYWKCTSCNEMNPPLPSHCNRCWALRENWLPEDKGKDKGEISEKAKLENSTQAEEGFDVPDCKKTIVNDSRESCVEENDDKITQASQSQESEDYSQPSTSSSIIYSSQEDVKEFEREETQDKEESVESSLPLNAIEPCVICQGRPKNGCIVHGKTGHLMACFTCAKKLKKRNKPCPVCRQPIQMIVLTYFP

CS(=O)(=O)N(CC(=O)N1CCOCC1)c1ccc2c3c(cccc13)CC2
cytotoxicity [1]: -7.5% (inactive)

O=C(CN1C(=O)c2ccccc2S1(=O)=O)N1CCc2ccccc21
cytotoxicity [1]: 46.8% (inactive)
inhibition [2]: 34.6% (inactive)
inhibition [3]: 94.3% (active)
inhibition [4]: 96% (active)

COc1cccc(/C=C/C(=O)Nc2ccc3c(c2)OCCO3)c1
cytotoxicity [1]: 48.7% (inactive)

Cc1nc(-c2ccc(Cl)cc2)sc1C(=O)NN
cytotoxicity [1]: 57.2% (active)

CC(Nc1nc(N2CCCC2)nc2ccccc12)c1ccccc1 (stereo not drawn)
cytotoxicity [1]: 8.3% (inactive)

O=C(O)CCCC(=O)Nc1ccccc1-n1ccnc1
cytotoxicity [1]: -3.3% (inactive)

Cn1c(C(=O)NCCCN2CCN(c3cccc(Cl)c3)CC2)cc2c(=O)n(C)c3ccccc3c21
cytotoxicity [1]: 15% (inactive)

O=C(NCC12CC3CC(C1)CC(CNC(=O)N1CCCC1)(C3)C2)N1CCCC1
cytotoxicity [1]: -1.2% (inactive)

COc1ccc(-c2cc(C(=O)NCc3ccco3)no2)cc1OC
cytotoxicity [1]: 17.4% (inactive)

CCOc1cc(N2CCOCC2)c(OCC)cc1NC(=O)c1cc(C)nc2ccccc12
cytotoxicity [1]: -9.1% (inactive)

N/C(=N\OC(=O)c1ccc([N+](=O)[O-])cc1)c1ccccn1
cytotoxicity [1]: 11.3% (inactive)

COc1ccc(C(=O)/C=C/Nc2ccccn2)cc1
cytotoxicity [1]: 76.8% (active)
inhibition [2]: -78.9% (inactive)
inhibition [5]: 97.4% (active)
inhibition [6]: 98% (active)
inhibition [7]: 102% (active)
inhibition (Caspase-3 (Homo sapiens)): 97% (active)
inhibition [8]: 96.4% (active)
inhibition [9]: 57.9% (active)
inhibition [3]: 80.7% (active)
inhibition [4]: 79.7% (active)
inhibition (PEG-3 [10]): 95.5%
inhibition (PEG-3 [11]): 94.2%
inhibition (Rat fibroblasts (CREF) [12]): 96.2%
inhibition (Rat fibroblasts (CREF) [13]): 96.7%
activity [14]: 81.4%
activity [15]: 68.6%

O=C(c1ccc(F)cc1)n1c(=S)nc2ccccn21
cytotoxicity [1]: 81.2% (active)
inhibition [2]: -90.8% (inactive)
inhibition [5]: 16.3% (inactive)
inhibition [6]: 14.2% (inactive)
inhibition [7]: 50.1% (active)
inhibition (Caspase-3 (Homo sapiens)): 19.5% (inactive)
inhibition [8]: -9.8% (inactive)

O=C(Nc1cccc(O)c1)c1ccc(C(=O)c2ccccc2)o1
cytotoxicity [1]: 18.6% (inactive)

CCOC(=O)c1c(C)[nH]c2c1-c1ccccc1C(=O)C2=O
cytotoxicity [1]: 96.4% (active)

Clc1cccc(-c2nc3nc4ccccc4nc3n2Cc2ccco2)c1
cytotoxicity [1]: -6% (inactive)

CCOC(=O)C1C(=O)OC2(CCCC2)C1C(=O)OCC (stereo not drawn)
cytotoxicity [1]: -4.2% (inactive)

c1ccc2cc3c(NCCN4CCOCC4)ccnc3cc2c1
cytotoxicity [1]: 18% (inactive)

Cc1ccc(-n2nc3cc(C)c(NC(=O)c4cccnc4)cc3n2)cc1
cytotoxicity [1]: 34.7% (inactive)

C=CCn1c(C)cc(C2=NNC(=NCC)SC2)c1C
cytotoxicity [1]: 88% (active)
inhibition [2]: 67.5% (active)
inhibition [5]: -3.3% (inactive)
inhibition [6]: 1% (inactive)
inhibition [7]: 8% (inactive)
inhibition (Caspase-3 (Homo sapiens)): 1.7% (inactive)
inhibition [8]: -1% (inactive)
inhibition [16]: 24.4% (active)
inhibition [9]: 95.2% (active)
inhibition [3]: 98.7% (active)
inhibition [4]: 104% (active)
inhibition (PEG-3 [10]): 99.4%
inhibition (PEG-3 [11]): 98.1%
inhibition (Rat fibroblasts (CREF) [12]): 98.4%
inhibition (Rat fibroblasts (CREF) [13]): 98.1%
activity [14]: 93.8%
activity [15]: 90.7%

CCCC(=O)Nc1nnc(CC(=O)OCC)s1
cytotoxicity [1]: -5.4% (inactive)

CCOc1ccc(-c2ccc(SCC(=O)N3CCOCC3)nn2)cc1
cytotoxicity [1]: 57.7% (active)

CNC(=O)COC(=O)c1cc(-c2ccc(OC)cc2)nc2ccccc12
cytotoxicity [1]: 36.3% (inactive)

COc1cc(NS(=O)(=O)c2ccc(NC(C)=O)cc2)cc(OC)c1
cytotoxicity [1]: -8.5% (inactive)

O=C(/C=C/c1ccc(Cl)c([N+](=O)[O-])c1)c1ccc(O)cc1
cytotoxicity [1]: 4.1% (inactive)
inhibition [17]: 103% (active)
inhibition [9]: 98.9% (active)
inhibition [18]: -37.9% (inactive)
inhibition [3]: 20.2% (inactive)
inhibition [4]: 105% (active)
inhibition (PEG-3 [10]): 102%
inhibition (PEG-3 [11]): 99.1%
inhibition (Rat fibroblasts (CREF) [12]): 99.1%
inhibition (Rat fibroblasts (CREF) [13]): 98.7%

Clc1ccc(-c2cc(-c3ccccn3)on2)c(Cl)c1
cytotoxicity [1]: 89.7% (active)
inhibition [5]: 94.7% (active)
inhibition [6]: 95.8% (active)
inhibition [7]: 102% (active)
inhibition (Caspase-3 (Homo sapiens)): 94.9% (active)
inhibition [8]: 32.9% (inactive)

Cc1nnc(N/N=C/c2ccccn2)[nH]c1=O
inhibition [2]: 63.8% (active)

CCN(CC)c1ccc(/C=N/NC(=O)c2cnccn2)c(O)c1
inhibition [2]: -7.5% (inactive)

CC(=O)c1sc(NC(=O)c2ccc(C)cc2)nc1C
cytotoxicity [1]: 52.3% (active)
inhibition [5]: -24.9% (inactive)
inhibition [6]: -17.1% (inactive)
inhibition [7]: 3.1% (inactive)
inhibition (Caspase-3 (Homo sapiens)): 6% (inactive)
inhibition [8]: -5.6% (inactive)
activity [14]: 68.5%
activity [15]: 68.1%

CCOc1ccc(NC(=O)c2ccc(NC(=O)COC(=O)c3ccc(NC(=O)CC#N)cc3)cc2)cc1
inhibition [2]: -36.5% (inactive)

Cc1ccc(-c2cn3cc(C)ccc3n2)cc1
cytotoxicity [1]: 85.8% (active)
inhibition [5]: 54.3% (active)
inhibition [6]: 91.7% (active)
inhibition [7]: 101% (active)
inhibition (Caspase-3 (Homo sapiens)): 95% (active)
inhibition [8]: 39.4% (inactive)
inhibition [16]: 29% (active)
inhibition [9]: 82% (active)
inhibition (PEG-3 [10]): 96.6%
inhibition (PEG-3 [11]): 96.4%
inhibition (Rat fibroblasts (CREF) [12]): 98.1%
inhibition (Rat fibroblasts (CREF) [13]): 96.8%
